Structures are written as SMILES. A number with no mark means an inactive call. Inconclusive results are not listed. Entries that show only a call come without a potency. The source made the active and inactive calls. Unless noted, the call rests on the fitted dose curve.

For the first experiment, the target named is Muscarinic acetylcholine receptor M1 (Homo sapiens) (UniProt P11229). The experiment in a line: Cholinergic receptor muscarinic 1 (CHRM1) small molecule agonists, cell-based qHTS assay (AID 1963589). Further: nearly all actives have a fitted effect of over 35% in size. To be noted: CHRM1-CHO cells, agonist mode, calcium flux fluorescence; series mostly up to 76.8 µM. In a few lines: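 Agonist-mode calcium-flux screen: compounds at 15 concentrations, three independent runs, were pin-transferred onto dye-loaded human CHRM1-CHO cells. Fluorescence was then recorded kinetically every second over minutes.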
Sequence of Muscarinic acetylcholine receptor M1 (Homo sapiens) (P11229 whole entry, looked up): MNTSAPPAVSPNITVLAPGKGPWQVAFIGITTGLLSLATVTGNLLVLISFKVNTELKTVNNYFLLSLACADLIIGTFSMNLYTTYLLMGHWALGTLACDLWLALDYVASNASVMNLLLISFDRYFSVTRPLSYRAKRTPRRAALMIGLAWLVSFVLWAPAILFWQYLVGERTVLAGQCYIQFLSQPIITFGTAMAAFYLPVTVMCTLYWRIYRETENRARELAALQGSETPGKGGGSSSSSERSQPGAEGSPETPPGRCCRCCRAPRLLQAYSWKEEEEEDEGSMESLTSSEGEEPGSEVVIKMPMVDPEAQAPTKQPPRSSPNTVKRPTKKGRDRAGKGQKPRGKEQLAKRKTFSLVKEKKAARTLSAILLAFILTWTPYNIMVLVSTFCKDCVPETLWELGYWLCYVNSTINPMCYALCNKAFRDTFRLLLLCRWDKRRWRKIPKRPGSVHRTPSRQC
Background: Quantitative high-throughput screening tests each substance at several concentrations.
As for `CN(CCCN1c2ccccc2CCc2ccccc21)CC(=O)c1ccc(Cl)cc1`, the Potency entry was “inactive”.
Same read-out and setting: for `Oc1ccc(C2(c3ccc(O)cc3)CC3CC2C2CCCC32)cc1` (stereo not drawn) the value was “inactive”; for `CC(CO)(CO)CO`, “inactive”; for `CC(C)(C)c1ccc(C(=O)O)cc1`, “inactive”.
On to `CCN1/C(=C/C=C/c2sc3ccccc3[n+]2CC)Sc2ccccc21`, for which the activation was -0.119% [at 15.8 µM].
Consider `CCCC(=O)OC`, for which the Potency entry was “inactive”.
On the same count and under the same terms, as for `C/C=C/C=C/CO`, the entry is “inactive”.
Consider `OCCOCC#CCOCCO`, for which the Potency entry is “inactive”.
Regarding `Cc1ccc(O)c2ncccc12`, the Potency result is “inactive”.
The same measure, in the same setting: as for `O=C(O)Cc1ccc(Cl)cc1Cl`, the entry is “inactive”; as for `CC(=O)OC(C)OC(C)=O`, “inactive”; as for `CCN(CC)CCOC(=O)C(c1ccccc1)C1CCCCC1` (stereo not drawn), “inactive”.
Regarding `CC1=CC(=C(c2ccc(N)cc2)c2ccc(N)cc2)C=CC1=N`, the activation is -0.812% [at 6.97 µM].
Take `CC(=O)OCC(C)OC(C)=O` (stereo not drawn): the Potency result is “inactive”.
`O=[N+]([O-])c1cccc(C(F)(F)F)c1`: the Potency result was “inactive”.
Take `O=C(/C=C/c1ccccc1)OCCc1ccccc1`: the Potency result is “inactive”.
The same measure, in the same setting: for `CCOC(=O)CC(=O)C(=O)OCC` the value was “inactive”.
As to `O=C(O)Cc1cc(I)c(Oc2ccc(O)c(I)c2)c(I)c1`, the Potency result is “inactive”.
On to `CC(C)C(O)(c1ccc(OC(F)(F)F)cc1)c1cncnc1` (stereo not drawn), for which the Potency result is “inactive”.
The same measure, in the same setting: for `O=Cc1ccc(O)c(O)c1O` the value was “inactive”; for `C=CCCCCCCC=C`, “inactive”.
Turning to `CC/C=C1/OC(=O)c2ccccc21`, the Potency entry is “inactive”.
Still for that read-out and setting: for `Cc1cccc(Nc2ccccc2)c1` the value was “inactive”; for `Cc1ccc([N+](=O)[O-])c(N)c1`, “inactive”; for `CC(=O)[O][Al]`, “inactive”.
`c1ccc2c(c1)ccc1c3ccccc3ccc21`: the Potency result is “inactive”.
Same read-out and setting: for `O=C1CCc2ccc(OCCCCN3CCN(c4cccc(Cl)c4Cl)CC3)cc2N1` the value was “inactive”; for `CCc1ccc2c(c1)C(=O)c1ccccc1C2=O`, “inactive”.
As to `CC(C)(C)c1cc(CO)cc(C(C)(C)C)c1O`, the Potency entry was “inactive”.
For the molecule `CCCCOC(=O)CO`, the Potency result is “inactive”.
With `CCCCCCOC(=O)c1ccccc1`, the Potency result was “inactive”.
As to `CC(C)c1ccccc1`, the Potency result is “inactive”.
Same read-out and setting: as for `CCN(Cc1cccc(S(=O)(=O)O)c1)c1ccc(C(=C2C=CC(=[N+](CC)Cc3cccc(S(=O)(=O)[O-])c3)C=C2)c2ccccc2)cc1`, the entry is “inactive”.
On the same count and under the same terms, for `N#CCCCC(C#N)CCC#N` (stereo not drawn) the value was “inactive”; for `O=C(c1ccccc1)C1CCCCC1`, “inactive”.

Test system in another experiment: not listed separately
The experiment in a line: cAMP Responsive Elements (CRE) small molecule agonists, cell-based qHTS assay (AID 1963590). As to conditions: CRE-bla HEK293T, beta-lactamase FRET ratio, 3 h; series mostly up to 92.4 µM. In a few lines: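 Agonist mode: compound added to CRE-bla HEK 293T cells (2,000/well, 18 h after plating) for 3 h at 37 C/5% CO2. Reporter activity detected via FRET beta-lactamase substrate, 2 h room-temperature loading.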
`CN(CCCN1c2ccccc2CCc2ccccc21)CC(=O)c1ccc(Cl)cc1`: the Potency entry was “inactive”.
Take `CC(CO)(CO)CO`: the Potency entry was “inactive”.
As to `CC(C)(C)c1ccc(C(=O)O)cc1`, the Potency result is “inactive”.
Turning to `C/C=C1\[C@H]2C=C(C)C[C@]1(N)c1ccc(=O)[nH]c1C2`, the Potency result is “inactive”.
Still for that read-out and setting: for `CCCC(=O)OC` the value was “inactive”.
Same read-out and setting: as for `C/C=C/C=C/CO`, the entry is “inactive”.
Same read-out and setting: as for `OCCOCC#CCOCCO`, the entry is “inactive”; as for `Cc1ccc(O)c2ncccc12`, “inactive”; as for `O=C(O)Cc1ccc(Cl)cc1Cl`, “inactive”.
As to `CC(=O)OC(C)OC(C)=O`, the Potency result was “inactive”.
In the case of `CC1=CC(=C(c2ccc(N)cc2)c2ccc(N)cc2)C=CC1=N`, the activation is -0.0749% [at 8.39 µM].
On to `CC(=O)OCC(C)OC(C)=O` (stereo not drawn), for which the Potency entry is “inactive”.
Consider `O=[N+]([O-])c1cccc(C(F)(F)F)c1`, for which the Potency result is “inactive”.
On the same count and under the same terms, as for `O=C(/C=C/c1ccccc1)OCCc1ccccc1`, the entry is “inactive”.
The same measure, in the same setting: as for `CCOC(=O)CC(=O)C(=O)OCC`, the entry is “inactive”; as for `CC(C)C(O)(c1ccc(OC(F)(F)F)cc1)c1cncnc1` (stereo not drawn), “inactive”; as for `C=CCCCCCCC=C`, “inactive”.
On the same count and under the same terms, for `CC/C=C1/OC(=O)c2ccccc21` the value was “inactive”; for `Cc1ccc([N+](=O)[O-])c(N)c1`, “inactive”.
Take `CC(=O)[O][Al]`: the Potency result is “inactive”.
Turning to `c1ccc2c(c1)ccc1c3ccccc3ccc21`, the Potency result was “inactive”.
For the molecule `CC(C)(C)c1cc(CO)cc(C(C)(C)C)c1O`, the Potency result is “inactive”.
As for `CCCCOC(=O)CO`, the Potency result is “inactive”.
The same measure, in the same setting: for `CCCCCCOC(=O)c1ccccc1` the value was “inactive”; for `CC(C)c1ccccc1`, “inactive”.
Still for that read-out and setting: as for `CCN(Cc1cccc(S(=O)(=O)O)c1)c1ccc(C(=C2C=CC(=[N+](CC)Cc3cccc(S(=O)(=O)[O-])c3)C=C2)c2ccccc2)cc1`, the entry is “inactive”.
Consider `On1ccccc1=S`, for which the Potency result is “inactive”.
As for `N#CCCCC(C#N)CCC#N` (stereo not drawn), the Potency entry is “inactive”.
For `O=C(c1ccccc1)C1CCCCC1`, the Potency result is “inactive”.

Test system in a further experiment: not listed separately
The experiment in a line: cAMP Responsive Elements (CRE) small molecule antagonists, cell-based qHTS assay (AID 1963591; active means well fitted inhibition curve with a large enough effect in the signal ratio in the repeat runs, not every such curve was filed as active; the % refers to the signal ratio; further: potency means the concentration at half of the fitted maximal effect). To be noted: CRE-bla HEK293T, beta-lactamase FRET ratio; series mostly up to 92.4 µM. The method in brief: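 Antagonist mode: compounds are added alongside the adenylyl cyclase activator NKH477 (0.25 uM final) to CRE-bla HEK293T cells for 3 h. LiveBLAzer FRET substrate, 2 h at room temperature, reports bla expression.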
`CN(CCCN1c2ccccc2CCc2ccccc21)CC(=O)c1ccc(Cl)cc1`: the Potency entry was “inactive”.
For the molecule `Oc1ccc(C2(c3ccc(O)cc3)CC3CC2C2CCCC32)cc1` (stereo not drawn), the Potency was 65.9 µM (active).
Same read-out and setting: as for `CC(C)(C)c1ccc(C(=O)O)cc1`, the entry is “inactive”.
Regarding `C/C=C1\[C@H]2C=C(C)C[C@]1(N)c1ccc(=O)[nH]c1C2`, the Potency entry was “inactive”.
In the case of `CCN1/C(=C/C=C/c2sc3ccccc3[n+]2CC)Sc2ccccc21`, the Potency is 11.6 µM (active).
`CCCC(=O)OC`: the Potency entry was “inactive”.
On the same count and under the same terms, as for `C/C=C/C=C/CO`, the entry is “inactive”.
On the same count and under the same terms, as for `O=C(O)Cc1ccc(Cl)cc1Cl`, the entry is “inactive”.
The same measure, in the same setting: as for `CC(=O)OC(C)OC(C)=O`, the entry is “inactive”; as for `CCN(CC)CCOC(=O)C(c1ccccc1)C1CCCCC1` (stereo not drawn), “inactive”.
In the case of `CC1=CC(=C(c2ccc(N)cc2)c2ccc(N)cc2)C=CC1=N`, the activity change, negative = inhibition was -12.2% [at 8.39 µM].
With `CC(=O)OCC(C)OC(C)=O` (stereo not drawn), the Potency entry is “inactive”.
The same measure, in the same setting: as for `O=[N+]([O-])c1cccc(C(F)(F)F)c1`, the entry is “inactive”; as for `O=C(/C=C/c1ccccc1)OCCc1ccccc1`, “inactive”.
On the same count and under the same terms, as for `CCOC(=O)CC(=O)C(=O)OCC`, the entry is “inactive”; as for `CC(C)C(O)(c1ccc(OC(F)(F)F)cc1)c1cncnc1` (stereo not drawn), “inactive”.
Turning to `O=Cc1ccc(O)c(O)c1O`, the Potency entry was “inactive”.
Still for that read-out and setting: as for `C=CCCCCCCC=C`, the entry is “inactive”.
Same read-out and setting: as for `CC/C=C1/OC(=O)c2ccccc21`, the entry is “inactive”; as for `Cc1ccc([N+](=O)[O-])c(N)c1`, “inactive”; as for `O=C1CCc2ccc(OCCCCN3CCN(c4cccc(Cl)c4Cl)CC3)cc2N1`, “inactive”.
For `CCCCOC(=O)CO`, the Potency entry is “inactive”.
Take `N#CCCCC(C#N)CCC#N` (stereo not drawn): the Potency result was “inactive”.
`O=C(c1ccccc1)C1CCCCC1`: the Potency entry is “inactive”.

For the origin of these results see PubChem BioAssay (Tox21).
